Screens deposited in PubChem by several laboratories.
CYP2C19 inhib: blocks human cytochrome P450 2C19; CYP2C19 Supersomes, luciferin-H EGE luminescence, 30 min; inhibition, % at 5 µM; 96,000 tested, 21% active; P33261;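 active = CYP2C19 inhibition above a set limit at 5 µM in the primary screen, cut at about 50% in these data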
CYP2C19 activ: increases human CYP2C19 enzyme activity; activation factor at 5 µM; recombinant CYP2C19, luciferin-H EGE luminescence; stronger effect = higher value; 0 = fully inhibited enzyme, 1 = untreated enzyme; 96,000 tested, under 10 active;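 active = activation factor of at least 2 at 5 µM in the primary screen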
CYP2C9 inh: human CYP2C9 inhibition; inhibition, % at 5 µM; 96,000 tested, 20% active; P11712; CYP2C9 Supersomes, luciferin-H conversion, luminescence;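 active = blocking of liver enzyme CYP2C9 beyond about 50% at 5 µM, limit read from the data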
Target sequence (P11712 whole entry, looked up): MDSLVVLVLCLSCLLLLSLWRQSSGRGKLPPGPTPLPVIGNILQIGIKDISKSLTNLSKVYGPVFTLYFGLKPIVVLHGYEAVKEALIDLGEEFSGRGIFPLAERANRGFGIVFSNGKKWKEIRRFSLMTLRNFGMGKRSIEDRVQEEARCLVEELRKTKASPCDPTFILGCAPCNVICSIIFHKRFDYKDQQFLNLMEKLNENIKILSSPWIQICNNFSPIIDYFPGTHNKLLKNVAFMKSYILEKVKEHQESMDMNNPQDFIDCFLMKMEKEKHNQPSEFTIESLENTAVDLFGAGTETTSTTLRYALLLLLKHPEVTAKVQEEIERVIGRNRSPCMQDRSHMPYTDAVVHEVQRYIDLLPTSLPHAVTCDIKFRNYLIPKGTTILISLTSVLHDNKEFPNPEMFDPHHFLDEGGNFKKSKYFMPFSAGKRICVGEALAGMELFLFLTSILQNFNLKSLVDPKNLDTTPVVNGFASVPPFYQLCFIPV
CYP2C9 activ: increases human cytochrome P450 2C9 activity; AID 1024; 96,000 tested, 1.4% active; activation factor at 5 µM; recombinant CYP2C9, luciferin-H conversion, luminescence; stronger effect = higher value; factor 1 = untreated enzyme, 0 = blocked; P11712;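 active = activation factor of 2 or more for CYP2C9 at a 5 µM dose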
PLK1 kinase inh: inhibitors of human PLK1 kinase; inhibition, % at 10 µM; recombinant PLK1 kinase, TR-FRET peptide phosphorylation; 97,000 tested, 0.53% active;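 active = inhibition of 50% or more in the single-concentration screen; inactive = inhibition below 50%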
PLK1 PBD inh: blocks phosphopeptide binding to human Plk1 polo box domain. 97,000 tested, 0.13% active. Plk1 PBD phosphopeptide binding, fluorescence polarization. inhibition, %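 (tested at about 20 µM)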. AID 693; in the data active = inhibition above about 34%, passing the limit was not always enough
A number is an active result; . = inactive; / = no result shown. The list is not random: actives were taken first. Their share in the collection is about 28%.

SMILES	CYP2C19 inhib	CYP2C19 activ	CYP2C9 inh	CYP2C9 activ	PLK1 kinase inh	PLK1 PBD inh
Cc1nc2sc(C(c3ccco3)N3CCN(c4ccccc4F)CC3)c(O)n2n1 (stereo not given)	92	.	69	.	.	.
CC(C)C(NC(=O)C1CCCCC1)C(=O)NC1=NCCS1 (stereo not given)	.	.	.	.	.	.
Cn1cccc1Cc1nnc(SCC(=O)Nc2ccccc2F)n1CCc1ccccc1	.	.	.	.	.	.
CN1CCN(C(=O)N2CCNC2=O)CC1	.	.	.	.	.	.
COC(=O)c1cccc(NC(=O)Cn2cnc3ccccc3c2=O)c1	74.8	.	98.3	.	.	.
O=C(c1nn2c(C(F)(F)F)cc(-c3ccco3)nc2c1Br)N1CCCc2ccccc21	79.2	.	75.8	.	.	.
O=C(CCSc1nc(-c2ccco2)cc(C(F)(F)F)n1)N1CCN(c2ccccc2)CC1	81	.	76	.	.	.
CC(C)C(C(=O)OCC(=O)c1ccc2c(c1)NC(=O)CO2)N1C(=O)c2ccccc2C1=O (stereo not given)	.	.	.	.	/	/
CCOC(=O)/C=C/S(=O)(=O)c1ccc(NC(C)=O)cc1	.	.	.	.	.	.
S=C(NC1CCCCC1)c1ccc2c(c1)OCO2	83	.	.	.	.	.
c1ccc2c(COn3nnc4ccccc43)cccc2c1	96.4	.	69.7	.	.	.
C=C(C)CSc1nnc(-c2ccc(OC)cc2)n1N	.	.	.	.	.	.
COc1ccc(CNc2nc(NCc3ccc(OC)cc3)n(C(C)=O)n2)cc1	.	.	.	.	.	.
CCOC(=O)C1CCCN(C(=O)c2cc3c(=O)n4cccc(C)c4nc3n2C)C1 (stereo not given)	/	/	/	/	.	.
CCOC(=O)CSC1=C(C#N)C(c2ccccc2C)C2=C(CCCC2=O)N1 (stereo not given)	50	.	79	.	.	.
CC(=O)c1ccc(NS(=O)(=O)c2ccc(C)cc2)cc1	80	.	80	.	.	.
Cc1ccc2nc3ccc(N4CCN(C)CC4)nn3c(=O)c2c1	.	.	.	.	.	.
CC(C)(C)C(=O)Nc1ccc(N2CCCC2)cc1	.	.	.	.	.	.
COc1ccc(OC)c(S(=O)(=O)N2CCN(C)CC2)c1	.	.	.	.	/	/
CCn1c(/N=C/c2c[nH]c3ccccc23)nc2ccccc21	61	.	90	.	.	.
O=C1CCCc2sccc2N1	.	.	.	.	.	.
CCCc1cc(N2CCCC(C(=O)NCC)C2)n2ncnc2n1 (stereo not given)	.	.	.	.	.	.
O=C(CSc1ncccn1)NCc1ccccc1	.	.	.	.	.	.
COc1cc(C2C(C#N)=C(N)Oc3n[nH]c(C)c32)cc2c1OCO2 (stereo not given)	55	.	63	.	/	/
Cc1ccc(NC(=O)Nc2ncccc2C)cc1	.	.	.	.	.	.
SMILES	CYP2C19 inhib	CYP2C19 activ	CYP2C9 inh	CYP2C9 activ	PLK1 kinase inh	PLK1 PBD inh
CCOC(=O)CSc1nc(N2CCOCC2)c2c(c1C#N)CC(C)(C)N(C)C2	.	.	73	.	.	.
CCn1nnnc1SCC(=O)c1cccc(OC)c1	76	.	.	.	.	.
Cc1ccc(SCC(=O)N2CC(C)OC(C)C2)cc1 (stereo not given)	69	.	.	.	.	.
CC1(C)N=C(c2ccc(Cl)cc2)C(=O)N1	87.4	.	.	.	.	.
CCCC1=C(C(=O)OCC)C(c2ccc(N(C)C)cc2)n2ncnc2N1 (stereo not given)	.	.	.	.	.	.
CN(C)/C=C(/C(=O)c1ccc(Cl)cc1)S(=O)(=O)c1ccc(Cl)cc1	62	.	.	.	.	.
O=C(O)Cn1c(P(=O)(O)c2ccccc2)nc2ccccc21	.	.	.	.	.	.
Cc1ccccc1-n1c(SCC(=O)c2cc(C)n(C)c2C)nnc1-c1cccnc1	67	.	62	.	.	.
Cc1ccc(C(=O)Nc2nc(=O)n(C(=O)c3ccccc3C)s2)cc1	.	.	82	.	.	.
COC(Cn1c(C)c(C(C)=O)c(C(C)=O)c1C)OC	.	.	.	.	.	.
CN(Cc1ccccc1)S(=O)(=O)c1ccc(S(=O)(=O)N2CCN(CCC#N)CC2)cc1	/	/	/	/	.	.
CNc1ccccc1C(C)(C)c1cc(-c2ccco2)n[nH]1	54	.	.	.	.	.
CCC(C)(C)n1nnnc1C(c1ccc2ncccc2c1)N1CCCC(C)C1 (stereo not given)	/	/	/	/	.	.
Cc1ccc(-n2c(CNc3ccc(F)cc3)nnc2SCC(=O)NCc2ccco2)cc1	.	.	61	.	.	.
O=C(CSc1nnc(-c2ccccc2)n1-c1ccccc1)N1c2ccccc2Sc2ccccc21	.	.	.	.	.	.
Cc1ccc(NCC(=O)N/N=C/c2cc3ccccc3nc2Cl)cc1	.	.	53.7	.	.	.
CSC1=NCCN1C(=O)c1ccc2c(c1)OCO2	.	.	.	.	.	.
O=C(COc1ccccc1)NCc1nnc(SCC(=O)Nc2nccs2)n1-c1ccccc1	.	.	.	.	.	.
O=C(Nc1cnn(Cc2c(Cl)cccc2Cl)c1)C(c1ccccc1)c1ccccc1	.	.	87.1	.	.	.
CC(c1ccc(Cl)cc1)n1c(-c2ccc3ccccc3n2)n[nH]c1=S (stereo not given)	.	.	.	.	.	.
Fc1cccc(F)c1CN1CCN(c2ncccn2)CC1	79.1	.	.	.	.	.
CC(=O)Nc1ccc(-c2csc(NC(=O)c3ccc(C)o3)n2)cc1	52	.	.	.	.	.
CCN1C(=O)CC(c2ccco2)Sc2ccccc21 (stereo not given)	52.9	.	.	.	/	/
COC(=O)C1=C(C)NC(C)=C(C(=O)OC)C1c1cc2cc(C)ccc2[nH]c1=O	.	.	.	.	.	.
CN(Cc1ccccc1)C(=O)c1cc2ccccc2o1	94	.	.	.	.	.
SMILES	CYP2C19 inhib	CYP2C19 activ	CYP2C9 inh	CYP2C9 activ	PLK1 kinase inh	PLK1 PBD inh
COCCCn1c(SCC(=O)Nc2ccc(C(C)=O)cc2)nc2ccccc2c1=O	98.6	.	70.8	.	.	.
O=C(NC1CC1)C1CCN(c2ncnc3c2sc2cccc(F)c23)CC1	60.6	.	73.3	.	.	.
COc1ccc(NC(=S)NC(NC(=O)c2cccc(Cl)c2)C(Cl)(Cl)Cl)c([N+](=O)[O-])c1 (stereo not given)	/	/	/	/	.	.
O=C(COc1ccc(S(=O)(=O)NC2CCCCC2)cc1Cl)NCC1CCCO1 (stereo not given)	58	.	90	.	.	.
CCCCNC(=O)c1ccc(CS(=O)(=O)c2ccc(OC)cc2)o1	.	.	.	.	.	.
CC(Oc1ccccc1Cl)c1nnc(N)s1 (stereo not given)	.	.	.	.	.	.
CCOC(=O)N1CCN(c2cc(=O)n(-c3ccc(Br)cc3)c(=O)[nH]2)CC1	.	.	.	.	.	.
Cn1c(=O)c2c(SCC(=O)N3CCOCC3)nc(CC(C)(C)C)nc2n(C)c1=O	/	/	/	/	.	.
O=C(CSc1nnc(-c2ccccc2O)o1)N1CCc2ccccc2C1	63	.	.	.	.	.
Cc1ccccc1-n1nc(C)c2cc(C(=O)N3CCN(S(=O)(=O)c4ccccc4)CC3)sc21	.	.	.	.	/	/
